Measurements as given in PubChem BioAssay AID720569 (National Center for Advancing Translational Sciences (NCATS), 2013).
Some of the results follow. Records with an inconclusive call do not appear. A number with no mark means an inactive call. Activity calls are given as the source filed them. The call rests on the fitted dose curve; in most records, active means well fitted inhibition curve with a large enough effect; inconclusive means small, poorly fitted or top-dose-only effect; inactive means no such curve, though single readings can be large or run the other way.

System: pyruvate kinase (Trypanosoma brucei)
Test: qHTS of Trypanosoma Brucei Inhibitors: Confirmatory Assay for Cherry-picked Compounds; further: nearly all actives have a fitted effect of over 70% in size
Conditions: recombinant TbPYK, Kinase-Glo ATP luminescence; series mostly up to 76.9 µM; activity change, negative = inhibition: at the top concentration
Excerpt: Members of the Trypanosomatidae family of parasitic protozoans cause a spectrum of diseases throughout the tropical and subtropical world. Sleeping sickness, caused by two subspecies of Trypanosoma brucei, is endemic to areas of sub-Saharan Africa, while Chagas' disease, a manifestation of Trypanosoma cruzi infection, is prevalent throughout Central and South America. In addition, many species of Leishmania are responsible for a range of cutaneous and visceral diseases, causing ulcers, destructive lesions and kalaazar, a lethal infection of the viscera. These diseases cause severe public health and economic burdens on populations that are often already caught in a tragic cycle of poverty, poor nutrition and disease. Collectively, parasites of the trypanosomatid family infect 30 million people worldwide (~500 million live in endemic areas), and account for ~130K deaths annually. Existing treatments have developed little in the past 50 years, and suffer from toxicity, poor efficacy and resistance; the goal of this project is to develop lead drugs that will be suitable for entry into pre-clinical trials. […] Glycolysis in axenically cultured T. cruzi, representing the intracellular pathogenic stage, is also essential for these parasites. {Engel, 1987} This project aims to discover and optimize selective inhibitors of the glycolytic enzyme pyruvate kinase (PYK) from Trypanosoma brucei, the parasite that causes sleeping sickness. […] Trypanosomatid PYKs show significant differences from their human counterparts including only 47-50% sequence identity and different allosteric and activation properties.{Callens, 1992} To this end, a qHTS was done against the MLSMR to discover inhibitors. NIH Molecular Libraries Probe Production Network [MLPCN] NIH Chemical Genomics Center [NCGC] Grant: MH095452 PI Name: Malcolm Walkinshaw, University of Edinburgh
Two uL of TbPYK/substrate buffer (columns 1-3, 5-48) are dispensed into Greiner white solid bottom 1536-well assay plates; column 4 receives only TEA buffer as 0x TbPYK controls. Compounds are then transferred via Kalypsys pin tool equipped with 1536-pin array (10 nL slotted pins, V&P Scientific, San Diego, CA). Following addition of compound, 2 uL of ADP (130 uM final concentration, all columns) is added to initiate the reaction. The plates are then incubated at room temperature for 45 minutes. Kinase-Glo Plus reagent is added (3 uL) and plates incubated for 10 minutes, before being transferred to a ViewLux high-throughput CCD imager (PerkinElmer) wherein single end-point measurements of luminescence are acquired using a clear filter. All reagents are diluted in an assay buffer consisting of 50 mM TEA (pH 7.2), 100 mM KCl, 10 mM MgCl2, 0.05% BSA and 0.01% Tween-20. All screening operations will be performed on a fully integrated robotic system (Kalypsys, San Diego, CA) containing one RX-130 and two RX-90 anthropomorphic robotic arms (Staeubli, Duncan, SC). Library plates will be screened starting from the lowest and proceeding to the highest concentration. Vehicle-only plates, with DMSO being pin-transferred to columns 5-48, will be inserted uniformly at the beginning and the end of each library in order to monitor and record any shifts in the background, which can be affected by reagent dispensers or loss in enzyme activity over time. Screening data will be corrected, normalized, and concentration-effect relationships will be derived by using publicly-available curve fitting algorithms developed in-house (http://ncgc.nih.gov/pub/openhts).
On the % scale 0 is the no-effect control and ±100 the full control effect; potency means the concentration at half of the fitted maximal effect.

Row | Compound | Potency | activity change, negative = inhibition
1 | N#Cc1c(N2CCCCC2)nc(N)c2c(N)nc(SCC(=O)O)cc12 | 31.6 µM (active) | –
2 | c1ccc(-c2nnc3n2NC(c2ccc4c(c2)OCO4)S3)cc1 (centres undefined) | 0.0708 µM (active) | –
3 | O=c1[nH]c2ccccc2n2c(-c3ccccc3)nnc12 | 0.126 µM (active) | –
4 | COc1cc(C2CC(=O)N3CN(Cc4ccccc4)CSC3=C2C#N)ccc1OCc1ccccc1 (centres undefined) | 0.126 µM (active) | –
5 | O=C(Nc1ccc(S(=O)(=O)N2CCOCC2)cc1)c1ccc2ncsc2c1 | 10 µM (active) | –
6 | O=C(CN1CCN(c2ccc(O)cc2)CC1)Nc1ccc(-c2ccccc2)cc1 | 28.2 µM (active) | –
7 | O=C(CN1CCN(c2ccc(O)cc2)CC1)Nc1cc(S(=O)(=O)N2CCOCC2)ccc1Cl | 14.1 µM (active) | –
8 | COCCNC(=O)Nc1ccc2nc(-c3ccco3)c(-c3ccco3)nc2c1 | 11.2 µM (active) | –
9 | COc1ccc(Cc2nnc(NS(=O)(=O)Cc3ccccc3)s2)cc1 | – | -17.7%
10 | Oc1c(CN2CCOCC2)ccc(CN2CCOCC2)c1O | 20 µM (active) | –
11 | Cc1nc2ccc(S(=O)(=O)NCC(=O)O)cc2s1 | 6.31 µM (active) | –
12 | Cc1ccc(/C=C/C(=O)Nc2ccc([N+](=O)[O-])c(NC(=O)/C=C/c3ccc(C)o3)c2)o1 | 17.8 µM (active) | –
13 | NC(=O)c1c(Nc2nc3c(F)cccc3s2)sc2c1CCCC2 | 4.47 µM (active) | –
14 | O=C(CCCCCn1c(=S)[nH]c2ccsc2c1=O)NC1CCCCC1 | 14.1 µM (active) | –
15 | CN(c1ccccc1)S(=O)(=O)c1cccc(NC(=O)Cc2ccc(Cl)cc2)c1 | 6.31 µM (active) | –
16 | O=c1ccc2c(-c3ccccc3S(=O)(=O)O)c3ccc(O)c(O)c3oc-2c1O | 8.91 µM (active) | –
17 | Cc1cccc(-n2c(N)c(C(=O)N3CCN(C)CC3)sc2=S)c1 | 1 µM (active) | –
18 | Cc1ccc(C)c2c1cc(C)c1nnc(SCC(=O)Nc3cccc(C(=O)O)c3)n12 | 2.24 µM (active) | –
19 | O=C1C=CC(=O)N1c1ccc(N2CCCCC2)cc1 | 7.08 µM (active) | –
20 | Cc1c(C)c(C)c(S(=O)(=O)N2CCC3(CC2)OCCO3)c(C)c1C | – | 5.05%
21 | O=C(CSc1ccc(-c2ccco2)nn1)Nc1cccc(F)c1 | 15.8 µM (active) | –
22 | Cc1cc(C2=NNC(=Nc3ccc(S(=O)(=O)N4CCOCC4)cc3)SC2)c(C)n1CC1CCCO1 (centres undefined) | 11.2 µM (active) | –
23 | CSc1c(SCc2ccccc2)cnn(Cc2ccccc2)c1=O | 17.8 µM (active) | –
24 | COc1cccc(C(=O)Nc2ccc(N3CCCC3)cc2)c1 | 20 µM (active) | –
25 | CC(=O)N1CC[n+]2c(-c3ccc([N+](=O)[O-])cc3)csc21 | 1.78 µM (active) | –
26 | COC(=O)/C=C\C(=O)Nc1cccc([N+](=O)[O-])c1 | – | -92%
27 | C=CCn1c(=S)[nH]c2scc(-c3ccco3)c2c1=O | 14.1 µM (active) | –
28 | Cc1nonc1C(=O)N/N=C/c1ccc(O)cc1 | 15.8 µM (active) | –
29 | Cc1cc(C#N)c(SCC(N)=O)nc1-c1ccc(F)cc1 | 2.82 µM (active) | –
